An excerpt weighted towards active compounds, which were near 0.93% of everything screened.
MBNL1 CUG block: blocks human MBNL1 binding to CUG repeat RNA; Q9NR56; TR-FRET MBNL1-His/biotin-(CUG)12 binding, 665/545 ratio; Potency, µM (titrated, usually from 57.5 µM), actives largely listed as inhibitors; 0.036% of 280,000 active; AID 2675; active means well fitted inhibition curve with a large enough effect in the signal ratio, with a control signal flat, not every such curve was filed as active; inconclusive means small, poorly fitted or top-dose-only effect, or effect the other way, or a change in a side signal; inactive means no such curve, though single readings can be large or run the other way; the % refers to the signal ratio
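Ratiometric TR-FRET (665 over 545 nm, excitation 340 nm) tracks disruption of MBNL1-His/biotin-(CUG)12 complex after 60 min at room temperature, with compounds at 92 nM to 58 uM final.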
PKM2 activator: increases activity of human pyruvate kinase M2; P14618; purified PKM2, Kinase-Glo ATP luminescence, activation; response scale: 0% is enzyme alone, no compound; Potency, µM (titrated, usually from 57.5 µM), hits mostly activators; 0.34% of 260,000 active; active means well fitted activation curve with a large enough effect; inconclusive means small, poorly fitted or top-dose-only effect; inactive means no such curve, though single readings can be large or run the other way; further: nearly all actives have a fitted effect of over 55% in size
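ATP formation by purified human PK-M2, quantified via coupled luciferase luminescence after 1 h at room temperature with 0.1 mM ADP and 0.5 mM PEP final.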
CtBP-E1A inh: inhibitors of CtBP/E1A interaction; activity change, % (test concentration not listed); AID 651724; 0.49% of 340,000 active; AlphaScreen GST-E1A/His-CtBP binding, 1536-well; hits give low values
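In 5 uL wells, 23 nL compound meets equimolar GST-E1A and His-CtBP (5X stock 125 nM each) for 2 h, 37 °C. Beads (5X, 50 ug/mL) then 1 h, 37 °C, dark.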
Six1-Eya2 inh: Six1/Eya2 interaction inhibition | Q15475+O00167 | AlphaScreen GST-Six1/His-Eya2 binding, biochemical; hits give low values | activity change, % (test concentration not listed) | 0.56% of 360,000 active | AID 651725
Target sequence (O00167 whole entry, looked up): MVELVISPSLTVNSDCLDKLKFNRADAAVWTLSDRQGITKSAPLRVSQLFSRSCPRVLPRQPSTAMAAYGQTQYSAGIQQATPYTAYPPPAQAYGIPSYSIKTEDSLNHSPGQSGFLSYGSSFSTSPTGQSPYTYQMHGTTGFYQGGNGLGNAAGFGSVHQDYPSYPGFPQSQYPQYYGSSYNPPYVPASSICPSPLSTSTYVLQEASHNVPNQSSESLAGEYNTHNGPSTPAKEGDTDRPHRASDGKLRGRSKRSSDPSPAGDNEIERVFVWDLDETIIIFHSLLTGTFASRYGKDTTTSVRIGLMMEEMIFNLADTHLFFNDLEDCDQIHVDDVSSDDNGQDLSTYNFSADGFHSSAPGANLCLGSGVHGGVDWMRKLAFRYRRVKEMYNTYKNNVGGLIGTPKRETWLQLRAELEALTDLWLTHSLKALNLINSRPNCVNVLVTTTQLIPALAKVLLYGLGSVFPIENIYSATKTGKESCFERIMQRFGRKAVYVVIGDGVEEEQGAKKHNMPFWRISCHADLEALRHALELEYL
Target sequence (Q15475 whole entry, looked up): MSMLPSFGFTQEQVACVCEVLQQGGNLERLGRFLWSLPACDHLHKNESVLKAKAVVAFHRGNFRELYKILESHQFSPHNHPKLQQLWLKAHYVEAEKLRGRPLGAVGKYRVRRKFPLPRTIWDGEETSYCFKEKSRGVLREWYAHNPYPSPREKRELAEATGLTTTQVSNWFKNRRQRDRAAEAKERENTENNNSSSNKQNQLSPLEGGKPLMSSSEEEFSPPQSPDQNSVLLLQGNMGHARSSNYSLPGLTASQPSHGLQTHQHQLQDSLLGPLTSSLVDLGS
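AlphaScreen luminescence read after one hour at 37 °C in darkness. Pin-transferred compounds met GST-Six1 and His-Eya2 protein (5X stock 250 nM/500 nM) plus glutathione donor and Ni-chelate acceptor beads (5X, 50 ug/mL).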
Each line names hits and unclear results; the compound was inactive in the other large screens. Unless noted, no stated cut-off is given here; in the data, active means activity change below about -65%; inconclusive means mostly about -30% to -63%; inactive means weaker than that.

COC(=O)C1=C(C(=O)OC)[C@@H]2Nc3ccccc3[C@@]23C[C@@H](C(=O)OC)N(S(=O)(=O)c2ccc(C)cc2)C3=N1	none (no result: MBNL1 CUG block, CtBP-E1A inh, Six1-Eya2 inh)
CC(C)(C)NC(=O)C(c1ccncc1)N(Cc1ccc(F)cc1)C(=O)c1ccc(-c2ccccc2)[nH]1 (configuration not stated)	PKM2 activator 28µM
O=C(CNC(=O)c1ccco1)Nc1ccc(F)cc1	CtBP-E1A inh -96
Fc1ccc(CSc2ncnc3ccccc23)cc1	PKM2 activator 25µM
COc1ccc(O)c(/C=N/NC(=O)CN2CCS(=O)(=O)CC2)c1	CtBP-E1A inh -71, Six1-Eya2 inh inconclusive
Cc1c(C(=O)NNC(=S)Nc2cccc(Cl)c2)nnn1-c1ccccc1	Six1-Eya2 inh -85.3
COc1cc(F)ccc1-c1csc(C(C)(NC(C)=O)c2ccccc2)n1 (configuration not stated)	none (no result: MBNL1 CUG block, PKM2 activator)
O=C(NN=Cc1ccc(O)cc1)C(=O)NN=Cc1ccc(O)cc1	none (no result: MBNL1 CUG block, PKM2 activator)
O=S(=O)(Nc1ccc(S(=O)(=O)Nc2ccccc2)cc1)c1ccccc1	PKM2 activator inconclusive
NC(Cc1ccc(Cl)cc1)c1csc(NC(=O)NCC2CCCCC2)n1 (configuration not stated)	none (no result: MBNL1 CUG block, PKM2 activator)
COc1ccc(OC)c(/C=C/C(=O)OCC(=O)N2CCCCC2)c1	CtBP-E1A inh -77 (no result: MBNL1 CUG block, PKM2 activator)
COc1cccc(/C=N/NC(=O)CNC(=O)c2ccc3c(c2)OCCO3)c1O	CtBP-E1A inh inconclusive, Six1-Eya2 inh -88
c1ccc(-c2cnc(-c3ccccn3)nn2)cc1	CtBP-E1A inh -85.7, Six1-Eya2 inh -90.9 (no result: MBNL1 CUG block, PKM2 activator)
CCN1/C(=C/c2ccc3ccccc3[n+]2CC)C=Cc2ccccc21	MBNL1 CUG block inconclusive, CtBP-E1A inh inconclusive, Six1-Eya2 inh -70.4
COc1cc(/C=N/N2C(=O)CSC2=S)ccc1O	MBNL1 CUG block inconclusive, CtBP-E1A inh inconclusive
Nc1c(C(=O)Nc2ccc(Cl)c(C(=O)O)c2)sc2nc3c(cc12)CCCC3	MBNL1 CUG block inconclusive, CtBP-E1A inh -78, Six1-Eya2 inh -74 (no result: PKM2 activator)
CC(C)(C)C1=CC(=O)C(=O)C(C(C)(C)C)=C1	PKM2 activator inconclusive (no result: CtBP-E1A inh)
O=C(NNC(=O)c1ccccn1)c1cccc([N+](=O)[O-])c1	MBNL1 CUG block inconclusive, CtBP-E1A inh -66.0, Six1-Eya2 inh -82.0
O=C(O)/C=C/C(=O)Nc1ccc2c(c1)C(=O)c1ccccc1C2=O	MBNL1 CUG block inconclusive, Six1-Eya2 inh -67
COc1cc(/C=N/NC(=O)CNC(=O)c2ccncc2)ccc1O	none
c1ccc(-c2cnnc(-c3ccccn3)n2)cc1	CtBP-E1A inh -76.1, Six1-Eya2 inh -88.0 (no result: MBNL1 CUG block, PKM2 activator)
COc1cccc(/C=N/NC(=O)CNC(=O)c2ccco2)c1O	CtBP-E1A inh inconclusive, Six1-Eya2 inh -84
O=C1CSC(=S)N1/N=C/c1ccc2c(c1)OCCO2	MBNL1 CUG block inconclusive, CtBP-E1A inh -81.8 (no result: PKM2 activator)
OCCNc1ncnc2c1ncn2[C@H]1CN(Cc2ccncc2)C[C@@H](CO)O1	none (no result: MBNL1 CUG block, PKM2 activator)
O=C(N/N=C/c1c(O)n(Cc2ccco2)c(=O)[nH]c1=O)c1ccccc1	CtBP-E1A inh -85, Six1-Eya2 inh -86
c1ccc(-c2cn(C[C@H]3CC[C@H](Cn4cc(-c5ccccn5)nn4)O3)nn2)nc1	CtBP-E1A inh -90, Six1-Eya2 inh -92
COc1cccc(/C=N/NC(=O)CNC(=O)c2cccnc2)c1O	CtBP-E1A inh -87, Six1-Eya2 inh -71 (no result: PKM2 activator)
COC(=O)C1=C(C(=O)OC)[C@@H]2Nc3ccccc3[C@@]23C[C@@H](C(=O)OC)N(S(=O)(=O)c2ccc(C#N)cc2)C3=N1	none (no result: MBNL1 CUG block, CtBP-E1A inh, Six1-Eya2 inh)
COc1cc(Nc2ccn3nc(-c4ccccc4Cl)cc3n2)cc(OC)c1OC	none (no result: MBNL1 CUG block, PKM2 activator)
CC#CCN1c2ccccc2[C@]23C[C@@H](C(=O)OC)N(C(=O)c4cccs4)C2=NC(C(=O)OC)=C(C(=O)OC)[C@H]13	none (no result: MBNL1 CUG block, CtBP-E1A inh, Six1-Eya2 inh)
CCn1ccnc1CNCc1cn(-c2cc(C)ccc2C)nc1-c1ccccc1	Six1-Eya2 inh -82 (no result: CtBP-E1A inh)
c1ccc(-c2cncnc2)nc1	none (no result: MBNL1 CUG block, PKM2 activator)
COc1ccc(NC(=O)CSc2ccc3nnc(-c4cccnc4)n3n2)c(OC)c1	CtBP-E1A inh -68, Six1-Eya2 inh inconclusive
COCc1c(C(=O)Nc2nnc(C3CC3)s2)oc2ccccc12	none (no result: MBNL1 CUG block, PKM2 activator)
COC(=O)C1=C(C(=O)OC)[C@@H]2N(C)c3ccc(OC)cc3[C@@]23C[C@@H](C(=O)OC)N(S(=O)(=O)c2ccc(C#N)cc2)C3=N1	none (no result: MBNL1 CUG block, CtBP-E1A inh, Six1-Eya2 inh)
O=C1NCCCC1C(=O)N/N=C/c1ccc([N+](=O)[O-])cc1 (configuration not stated)	MBNL1 CUG block inconclusive (no result: CtBP-E1A inh)
Cc1ccc(-c2nnc(SCC(=O)N/N=C/c3ccccc3C(=O)O)n2-c2ccc(Cl)cc2)cc1	PKM2 activator 28µM (no result: MBNL1 CUG block)
COc1ccc(C(=O)C=Cc2ccc(OCc3ccccc3)c(OC)c2)cc1OC	none (no result: MBNL1 CUG block, PKM2 activator)
COC(=O)C1=C(C(=O)OC)[C@@H]2N(Cc3ccccc3)c3ccccc3[C@@]23C[C@@H](C(=O)OC)N(S(=O)(=O)c2cccs2)C3=N1	none (no result: MBNL1 CUG block, CtBP-E1A inh, Six1-Eya2 inh)
COC(=O)CN(c1ccc(C)cc1)S(=O)(=O)c1ccc2c(c1)n(C)c(=O)c(=O)n2C	PKM2 activator 15.8µM
CN1CCc2nc(SCC(=O)Nc3cccc(F)c3)c(C#N)c(-c3cccs3)c2C1	MBNL1 CUG block inconclusive, PKM2 activator 18µM, CtBP-E1A inh inconclusive
COc1cc(/C=C/[N+](=O)[O-])ccc1OC(=O)/C=C/c1ccc(F)cc1	CtBP-E1A inh -90, Six1-Eya2 inh inconclusive
c1ccc(-c2cnc(-c3ccccc3)nn2)cc1	none (no result: MBNL1 CUG block, PKM2 activator)
COc1ccc(/C=N/NC(=O)CNC(=O)COc2ccccc2)cc1	none
O=C1NCCCC1C(=O)N/N=C/c1cc([N+](=O)[O-])ccc1O (configuration not stated)	MBNL1 CUG block inconclusive, CtBP-E1A inh -96, Six1-Eya2 inh -69
Cc1cnc(C=NNC(N)=S)c2cccc(N)c12	Six1-Eya2 inh -78.9 (no result: MBNL1 CUG block, PKM2 activator)
COc1cccc(/C=N/NC(=O)C[n+]2ccccc2)c1O	CtBP-E1A inh -88, Six1-Eya2 inh -87
O=C(CNC(=O)c1ccc2c(c1)OCCO2)N/N=C/c1ccc(O)cc1O	CtBP-E1A inh -90, Six1-Eya2 inh -77
C[C@H]1Cc2c(-c3ccccc3)nc3c(c2CO1)CN(S(=O)(=O)c1ccc(C#N)cc1)CC3	none (no result: MBNL1 CUG block, CtBP-E1A inh, Six1-Eya2 inh)
Nc1nc(N)nc(-c2ccccn2)n1	CtBP-E1A inh -72.6, Six1-Eya2 inh -81.1
c1ccc(NN=C(c2ccccc2)c2cccs2)cc1	none (no result: MBNL1 CUG block, PKM2 activator)
COc1ccc(N2CCC(CNC(=S)Nc3cc(C)cc(C)c3)C2)cc1 (configuration not stated)	CtBP-E1A inh -70, Six1-Eya2 inh -66

High-throughput results deposited in PubChem BioAssay by National Center for Advancing Translational Sciences (NCATS).
